# According to the supplement of paper PMC6555819:
# Tests used:
# Test in all cases: PBM binding z-score (relative to random genomic background probes); higher = stronger binding; sequences stand for … in GC…GCGATTGACAGCGTAGAATGAAGG
# [1] = system: RARb homodimer (NR concentration 270 nM)
# Outline: (§1)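 Custom Agilent 4×180K protein-binding microarrays carried double-stranded probes. Their 34-nt variable regions held direct-repeat seeds, single-nucleotide variants, half-site ablations and random human genomic background sequences. Arrays were incubated 1 h with ligand-free nuclear receptor dimers in PBS pH 7.4, 2% milk, 0.02% Triton X-100, 1 mM DTT, 0.2 mg/mL BSA and 0.4 mg/ml salmon testes DNA. Antibodies against each partner (one per run) detected binding, and scanned fluorescence was regression-normalized. Binding z-scores use random background probes as reference.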
# [2] = system: RARg:RXRa (NR concentration 270 nM, RXRa partner concentration 90 nM)
# Outline: as §1
# [3] = system: RARg homodimer (NR concentration 270 nM)
# Outline: as §1
# [4] = system: RXRa DBDmut IVT, anti-RXR (DBD mutation: RXRa K156A/R161A, NR concentration 90 nM)
# Outline: as §1
# [5] = system: RXRa homodimer (NR concentration 180 nM)
# Outline: as §1
# [6] = system: THRa:RXRa (NR concentration 90 nM, RXRa partner concentration 90 nM)
# Outline: as §1
# [7] = system: THRa homodimer (NR concentration 90 nM)
# Outline: as §1
# [8] = system: VDR homodimer (NR concentration 270 nM)
# Outline: as §1
Sequence,PBM binding z-score [1],PBM binding z-score [2],PBM binding z-score [3],PBM binding z-score [4],PBM binding z-score [5],PBM binding z-score [6],PBM binding z-score [7],PBM binding z-score [8]
TCATATAGGTAAAGCTGAAAGTCGAACGATATGA,-0.67,0.267,0.377,0.431,0.587,-0.286,-1.16,-0.537
ATCGAAAGGTCGAAGTGAGTATAGAGAAAGGGAA,1.86,3.79,3.6,1.4,3.83,1.81,-0.426,0.425
ACTATTAGTTGACTTAGGGCAACTGATACGACGC,0.726,0.872,1.07,0.417,0.497,1.31,0.235,0.0906
GCACACAGGTGAAACGCAGGTAACTCAGGGTGGC,0.327,1.15,0.263,-0.192,0.954,1.47,-0.486,-0.299
GCTGCTACGTCAACTGATGGTCAGCTAAAGCTCG,-0.272,-0.163,-0.441,-0.129,-0.367,-0.498,-0.948,-0.701
AGAATGAGGTTACCAAAGACCAGGGAAACGCTTG,0.685,2.01,1.51,1.02,2.79,2.87,0.659,0.4
ACTAGTTGGTCAGCTGAAGTCACACACAATTCGG,0.741,0.686,0.796,0.337,0.297,0.346,-0.0517,0.0981
ACTCGGAGGACAAAGGTCAGAGCCACGCCAGTGA,4.56,6.18,5.6,1.27,6.11,3.55,0.686,1.13
CAAACTAGGTCATCGGAAGGTCAAAGTCCGCATG,5.46,8.08,6.47,2.25,5.58,4.2,2.3,3.67
CAAACTAGGTCAAGTTCAAAGTCGGTTTGTGCCA,4.52,5.17,5.92,3.84,4.23,3.52,2.16,6.29
TCATATAGGTAATACAGGTGAACGTCGGCATCTA,0.903,0.819,0.771,1.86,1.55,1.18,0.563,0.482
GCTAGCAGGCCATTTGGGTCAATCAATGACGGGC,1.62,0.878,1.21,0.0646,0.805,1.87,0.12,-0.0302
TTACCAAGGTGAAAGGTCGTTGACGCACGCCTTG,2.87,4.52,2.25,0.212,6.19,3.34,0.822,1.41
CCTTACGGGTCAAGGTTATTGCACGGGTGGTACG,3.5,4.83,4.5,0.197,5.06,3.04,0.977,1.95
ATCTCTAGGTAAGACTCAGTTTAGTGAAGAACGC,0.134,0.228,0.235,0.443,-0.191,0.364,0.619,0.252
TCTAGTTGGTCACGGAGGTTACACACGACGGGTA,2.39,2.29,2.43,0.609,2.16,1.71,0.725,0.629
ATCTCTAGGTAAGCCTCAGTTCAGTGAAGAACGC,0.726,0.273,0.0936,0.247,0.103,0.985,1.15,1.21
TCATATACGTAATACAGGTGAAAGTCGGCATCTA,0.8,0.758,0.567,1.76,1.3,0.75,0.27,0.145
GTACCAAGGTGGATAGGTCGTTGATGAGTAGGCG,0.625,0.328,0.275,-0.726,0.461,-0.0275,-0.612,-0.371
CCCACTGGGCCAAAGGTCATTGATTCCAATGCTC,4.72,5.82,4.39,0.468,6.2,3.27,0.821,2.28
TCTAGCAGGCCAGAGGGTCGCTCAAGAGGTACGG,0.452,0.125,0.0431,-0.342,0.375,-0.276,-1.24,-0.526
TCTCGGAGGACACGAAGGGTCAGAGCTCGACATC,3.84,3.26,3.44,0.595,2.4,2.92,0.541,0.624
ATCTCTAGGTAAAGATAGTCCAGTGAATGCAAAT,-0.17,0.22,0.658,0.0705,0.108,0.341,0.315,0.0378
CAAACTAGGGCACGAAAGGTCAAAGTCGAATGAC,5.2,6.2,5.83,1.44,6.29,4.84,0.977,1.87
GCTAGCAGGCCAATTGGGTCACTCAATGACGGGC,1.94,1.01,1.15,-0.58,0.841,1.66,0.0976,-0.328
TGAATGAGGTTATAAAATCAGGGAACGTTGCAAA,0.0245,1.01,0.843,0.43,1.44,1.56,-0.0954,0.227
ACTAGCAGGCCAAGTGTGGGTCACTCAAACAAAG,2.25,2.53,1.51,-0.502,0.982,1.44,-0.207,-0.135
GTACCAAGGTGAATAGGTCGTTGAGGAGTAGGCG,1.97,2.83,1.46,-0.482,1.63,1.76,0.714,0.676
